G9a block: qHTS Assay for Inhibitors of Histone Lysine Methyltransferase G9a. G9a H3K9 monomethylation, AlphaScreen, 2 h. 350,000 compounds, 8.8% hits. Histone-lysine N-methyltransferase EHMT2 (Homo sapiens), Q96KQ7. AID 504332, 2011. Potency, µM (doses to about 102 µM), for inactives: at the top dose activity, negative = inhibition, usual class: inhibitors; note: % is set by controls: 0 for no effect and ±100 for the full control effect; nearly all actives have a fitted effect of over 75% in size
Target sequence (Q96KQ7 913-1193 limits assumed): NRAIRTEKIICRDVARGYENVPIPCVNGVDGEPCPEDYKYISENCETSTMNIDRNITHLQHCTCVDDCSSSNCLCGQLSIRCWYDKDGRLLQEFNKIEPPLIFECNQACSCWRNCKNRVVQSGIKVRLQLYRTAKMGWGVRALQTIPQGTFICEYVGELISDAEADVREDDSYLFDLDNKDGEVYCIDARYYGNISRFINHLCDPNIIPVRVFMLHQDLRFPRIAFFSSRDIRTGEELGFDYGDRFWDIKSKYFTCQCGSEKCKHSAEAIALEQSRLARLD
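AlphaScreen detection with an anti-monomethyl H3K9 antibody quantified product after a 2 h room-temperature reaction containing 500 nM biotinylated H3K9 peptide, 20 µM SAM and 20 nM enzyme, which had been preincubated 15 min with compound.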
HP1b chromo inh: HTS for Inhibitors of HP1-beta Chromodomain Interactions with Methylated Histone Tails; Chromobox protein homolog 1 (Homo sapiens), P83916; AlphaScreen HP1-beta / biotin-H3K9me3 peptide binding; AID 540317, 2011; Potency, µM (series often up to 114 µM), inactives show at the highest dose activity change, negative = inhibition, hits mostly inhibitors; 390,000 compounds, 0.56% hits; note: nearly all actives have a fitted effect of over 70% in size
Target sequence (P83916 whole entry, looked up): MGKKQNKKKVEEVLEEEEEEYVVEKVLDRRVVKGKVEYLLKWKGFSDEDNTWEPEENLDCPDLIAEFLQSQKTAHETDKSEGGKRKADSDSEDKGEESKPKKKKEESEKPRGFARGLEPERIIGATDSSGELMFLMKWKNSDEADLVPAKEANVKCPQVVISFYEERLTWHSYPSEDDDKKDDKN
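Compound inhibition of the preformed complex between 50 nM HP1-beta and 50 nM biotinylated H3K9me3 peptide was read by AlphaScreen. Buffer was PBS pH 7.4 with 0.01% Tween-20. Incubations ran 30 min at room temperature, with 10 ug/mL donor/acceptor beads.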
BAZ2B inh: qHTS Assay for Inhibitors of BAZ2B; Bromodomain adjacent to zinc finger domain protein 2B (Homo sapiens), Q9UIF8; AlphaScreen BAZ2B-H3K14Ac peptide displacement; Potency, µM (top dose mostly 114 µM), inactives show at the highest dose activity change, negative = inhibition, actives largely listed as inhibitors; 360,000 compounds, 4.4% hits; note: % is set by controls: 0 for no effect and ±100 for the full control effect; nearly all actives have a fitted effect of over 60% in size
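AlphaScreen displacement: compounds (up to 110uM) incubated 30 min at room temperature with a preformed 50 nM BAZ2B/50 nM biotinylated H3K14Ac peptide complex in PBS pH 7.4 with Tween-20. Donor and acceptor beads at 10 ug/mL final added, 20 min light-protected before reading.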
PLK1 PBD inh: qHTS for Inhibitors of PLK1-PDB (polo-like kinase 1 - polo-box domain): Primary Screen. Serine/threonine-protein kinase PLK1 (Homo sapiens), P53350. Plk1 PBD binding of FITC phosphopeptide, fluorescence polarization. Potency, µM, inactives show max response, negative = inhibition, usual class: inhibitors. 360,000 compounds, 2.8% hits. AID 720504, 2013; note: series mostly up to about 57 µM; % is set by controls: 0 for no effect and ±100 for the full control effect; nearly all actives have a fitted effect of over 65% in size
12-LOX inh: Primary qHTS assay for inhibitors of human arachidonate 12S-lipoxygenase (ALOX12): Round 2; 580,000 compounds, 1.1% hits; AID 1671190, 2021; purified 12hLO, xylenol orange hydroperoxide absorbance; Potency, µM (series often up to 108 µM), for the others: top-dose activity change, negative = inhibition, usual class: inhibitors; Polyunsaturated fatty acid lipoxygenase ALOX12 (Homo sapiens), P18054; note: % is set by controls: 0 for no effect and ±100 for the full control effect
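Purified human 12hLO (150 nM final) in 25 mM Hepes, 0.01% Triton X-100, pH 7.0 was preincubated 15 min at room temperature with compound. Then 40 uM arachidonic acid was added, 30 min. Hydroperoxide was read by Fe-XO absorbance ratio 573/405 nm.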
JMJD2A Tudor inh: qHTS Assay for Inhibitors of JMJD2A-Tudor Domain; Lysine-specific demethylase 4A (Homo sapiens), O75164; AlphaScreen JMJD2A-Tudor / H3K4me3 peptide binding; Potency, µM (titrated, usually from 114 µM), inactives show top-dose activity change, negative = inhibition, most hits filed as inhibitors; 390,000 compounds, 4.4% hits; note: % is set by controls: 0 for no effect and ±100 for the full control effect; nearly all actives have a fitted effect of over 50% in size
Active calls of the source: *; ? = inconclusive; · = no result given; ! = not active in a repeat; [ ] = dose if it differs, or a comment. The list is not random: actives were taken first. Their share in the collection is about 9%. Calls come from the whole dose curve; as a rule, active = well fitted curve in the direction sought with a large enough effect; inconclusive = small, poorly fitted or top-dose-only effect, or another doubt; inactive = no such curve, though single readings can be large; an effect the other way counts as inactive or inconclusive. Potency is the fitted concentration of half-maximal effect.

SMILES | G9a block | HP1b chromo inh | BAZ2B inh | PLK1 PBD inh | 12-LOX inh | JMJD2A Tudor inh
O=C(Nc1nc2ccccc2[nH]1)C1CC1 | -23.4% | 21.7% | -14.3% | -2.8% | ? | -4.4%
COC(=O)c1ccc(NS(=O)(=O)c2cc(C)ccc2OC)cc1 | -1.0%[12.7 µM] | 37.4% | 9.9% | -1.8% | 395.3% | -7.7%
c1ccc(-c2nc(SCc3ncc(-c4ccccc4)o3)n[nH]2)cc1 | · | · | · | · | 7.3% | ·
O=S(=O)(Nc1cccc2cccnc12)C1CC1 | · | -13.5% | · | · | · | 50.1µM*
Cc1cc(C)cc(NC(=O)CSc2nccn2-c2ccccc2)c1 | ? | 13.3%[57 µM] | ? | · | -3.8% | ?
CCCn1ncnc1-c1ccc(C(N)=O)c(Cl)c1 | · | · | · | · | 7.5% | ·
CC(NS(=O)(=O)c1ccc2c(c1)C(=O)c1cc(S(=O)(=O)NC(C)C(=O)O)ccc1-2)C(=O)O (configuration not stated) | 28.2µM* | ? | -20.2% | -7.9% | -29.8% | 10µM*
Cc1cc(OC(C)C(=O)NCc2ccncc2)c2c(C)cc(=O)oc2c1 (configuration not stated) | -21.5% | 16.3% | -2.7% | ? | 3.2% | -25.3%
N#CC1=C(N)N(c2ccc(F)cc2)C2=C(C1c1ccc(O)cc1)S(=O)(=O)CC2 (configuration not stated) | 3.98µM* | 39.8µM* | 35.5µM* | 15µM* | ? | 31.6µM*
CCOc1ccccc1N1CCN(Cc2cc3c(cc2[N+](=O)[O-])OCO3)CC1 | 70.8µM* | -13.6% | ? | -11.6% | -12.5% | ?
Cc1nccn1CCCN1C(=O)OC2(CCCCC2)C1(C)O (configuration not stated) | -5.6%[59 µM] | -3.1% | 0.3% | 21.2µM* | -23.7% | -10.3%[11.4 µM]
COc1ccc(F)cc1CSc1nnc(C2CC2)n1Cc1ccccc1 | · | · | · | · | -1.7% | ·
Cc1ccc(OC2=NS(=O)(=O)c3ccccc32)cc1 | ? | 38.9% | ? | -0.9% | ? | ?
CCn1cc(C(=O)O)c(=O)c2cc(F)c(N3CCN(C(=S)NC(=O)c4ccc(Br)cc4)CC3)cc21 | 6.8% | -4.8% | 31.6µM* | ? | -17.2% | -14.3%[11.4 µM]
CC(OC(=O)c1ccc2c(c1)C(=O)N(Cc1ccncc1)C2=O)C(=O)Nc1cccc(Cl)c1Cl (configuration not stated) | 89.1µM* | -5.1% | -0.5% | -3.9% | 4.6% | -28.2%
O=C1Nc2ccccc2C1Cc1ccc(Br)cc1 (configuration not stated) | -21.6%[59 µM] | 24.0% | -0.2% | · | -17.8% | -11.9%
O=C(CSc1ncn[nH]1)NNC(=O)c1ccccc1 | 8.9%[0.501 µM] | 37.3% | 4.6% | 5.6% | -5.2% | 7.94µM*
Nc1nonc1N/N=C/c1c(O)ccc2ccccc12 | ? | 15.7% | -27.6% | -3.2% | -24.6% | -28.7%
COC(=O)[C@H]1[C@H]2C[C@@H]3c4[nH]c5cc(OC)ccc5c4CCN3C[C@H]2C[C@@H](OC(=O)c2cc(OC)c(OC)c(OC)c2)[C@@H]1OC | 22.4µM*! | ? | 28.2µM* | -6.2% | -25.4% | 56.2µM*
CC(C)c1ccc(S(=O)(=O)N2CCN(CC(=O)Nc3ccc(Cl)cc3F)CC2)cc1 | -9.8%[12.7 µM] | 38.4% | 11.6% | 3.1% | 227.0% | -10.1%
COc1cc(/C=C2\SC(=S)N(NC(C)=O)C2=O)ccc1OC(=O)c1ccco1 | · | -8.7% | · | -7.8% | -2.0% | ?
COCCCNCCOc1cc(C(C)C)ccc1C | ? | ? | 79.4µM* | -4.6% | ? | 3.16µM*
COc1ccc(/C=C2\C(=O)NC(=S)N2C(=O)c2ccc(F)cc2)cc1 | ? | -2.2% | 56.2µM* | 42.7% | ? | ?
COC(=O)c1cc(NC(=O)CCc2c(C)nc3cc(-c4ccccc4)nn3c2C)cc(C(=O)OC)c1 | -20.6%[59 µM] | 12.4% | -9.5% | · | -3.3% | 7.1%
CCCCNC(=O)[C@@H](c1ccccc1)N1Cc2ccccc2C1=O | 8.4%[59 µM] | 42.8% | -1.9% | · | -1.1% | -8.8%
COc1cc(NC(=O)c2cc(=O)[nH]c3ccccc23)cc(OC)c1 | · | · | · | · | 5.9% | ·

Screens as filed in PubChem BioAssay.
